Our source for the inhibition values is ChEMBL document CHEMBL1961873, “Compounds: GSK PKIS; Assays: Nanosyn kinase panel” (2012).

For experiment [1], the target named is T1, Ephrin type-B receptor 2 (Homo sapiens) (UniProt P29323).
T1 sequence (whole entry): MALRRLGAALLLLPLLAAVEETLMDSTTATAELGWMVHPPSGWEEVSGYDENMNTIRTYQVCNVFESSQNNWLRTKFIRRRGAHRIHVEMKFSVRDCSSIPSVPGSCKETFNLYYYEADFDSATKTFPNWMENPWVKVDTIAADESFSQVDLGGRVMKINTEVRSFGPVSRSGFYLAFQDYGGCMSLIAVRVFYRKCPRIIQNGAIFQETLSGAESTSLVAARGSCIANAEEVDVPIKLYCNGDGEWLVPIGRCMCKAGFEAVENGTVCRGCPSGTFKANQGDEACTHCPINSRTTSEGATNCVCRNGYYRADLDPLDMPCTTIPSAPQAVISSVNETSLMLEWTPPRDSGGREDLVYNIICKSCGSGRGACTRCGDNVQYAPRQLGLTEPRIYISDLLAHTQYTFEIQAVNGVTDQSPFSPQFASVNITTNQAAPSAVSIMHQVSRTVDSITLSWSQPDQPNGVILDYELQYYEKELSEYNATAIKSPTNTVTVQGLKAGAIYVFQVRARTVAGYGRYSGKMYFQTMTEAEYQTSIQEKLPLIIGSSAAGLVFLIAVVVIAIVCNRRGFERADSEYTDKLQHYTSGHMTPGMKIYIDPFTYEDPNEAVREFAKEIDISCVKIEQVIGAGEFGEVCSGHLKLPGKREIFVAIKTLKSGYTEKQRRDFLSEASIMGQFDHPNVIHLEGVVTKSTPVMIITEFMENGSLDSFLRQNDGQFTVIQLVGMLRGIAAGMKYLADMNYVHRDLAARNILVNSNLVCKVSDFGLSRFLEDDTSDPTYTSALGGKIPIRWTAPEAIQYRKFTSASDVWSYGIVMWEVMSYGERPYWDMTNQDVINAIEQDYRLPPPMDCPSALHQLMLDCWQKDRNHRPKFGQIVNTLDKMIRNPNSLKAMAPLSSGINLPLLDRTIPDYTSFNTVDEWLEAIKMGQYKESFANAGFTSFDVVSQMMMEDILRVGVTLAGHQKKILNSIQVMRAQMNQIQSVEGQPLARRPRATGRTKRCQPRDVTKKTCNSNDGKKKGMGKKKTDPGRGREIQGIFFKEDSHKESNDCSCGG
The conditions noted are these: at 1 µM.

Experiment [2] has as its target T2, Ephrin type-B receptor 3 (Homo sapiens) (UniProt P54753).
T2 sequence (whole entry): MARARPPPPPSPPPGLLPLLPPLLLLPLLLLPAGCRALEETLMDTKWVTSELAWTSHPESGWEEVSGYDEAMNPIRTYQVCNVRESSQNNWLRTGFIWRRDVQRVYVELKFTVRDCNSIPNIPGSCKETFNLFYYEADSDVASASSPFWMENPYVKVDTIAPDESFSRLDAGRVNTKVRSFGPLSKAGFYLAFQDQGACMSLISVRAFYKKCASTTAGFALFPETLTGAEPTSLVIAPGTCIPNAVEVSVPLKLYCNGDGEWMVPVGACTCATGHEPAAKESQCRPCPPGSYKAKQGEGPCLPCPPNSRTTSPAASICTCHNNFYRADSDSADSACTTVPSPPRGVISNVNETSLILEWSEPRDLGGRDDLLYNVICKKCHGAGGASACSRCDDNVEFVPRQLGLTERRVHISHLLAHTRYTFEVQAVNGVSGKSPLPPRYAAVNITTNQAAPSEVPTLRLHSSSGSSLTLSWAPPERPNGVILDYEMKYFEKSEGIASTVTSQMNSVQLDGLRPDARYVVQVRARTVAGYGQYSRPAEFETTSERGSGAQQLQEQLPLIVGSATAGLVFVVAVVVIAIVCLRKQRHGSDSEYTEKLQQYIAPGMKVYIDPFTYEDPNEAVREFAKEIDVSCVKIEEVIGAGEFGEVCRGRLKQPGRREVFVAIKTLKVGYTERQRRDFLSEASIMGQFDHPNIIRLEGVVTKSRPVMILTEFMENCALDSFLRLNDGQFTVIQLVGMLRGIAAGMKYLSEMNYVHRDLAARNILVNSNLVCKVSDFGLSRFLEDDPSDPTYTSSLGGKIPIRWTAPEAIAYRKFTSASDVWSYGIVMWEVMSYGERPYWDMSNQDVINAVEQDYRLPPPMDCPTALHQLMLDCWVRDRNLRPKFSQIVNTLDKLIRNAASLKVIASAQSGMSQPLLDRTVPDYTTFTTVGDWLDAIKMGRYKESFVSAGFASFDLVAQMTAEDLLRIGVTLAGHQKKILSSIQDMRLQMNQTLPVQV
As to conditions: at 0.1 µM.

Experiment [3] addresses T2, Ephrin type-B receptor 3 (Homo sapiens). As to conditions: at 1 µM.
Experiment [4] addresses T3, Ephrin type-B receptor 4 (Homo sapiens) (UniProt P54760).
T3 sequence (whole entry): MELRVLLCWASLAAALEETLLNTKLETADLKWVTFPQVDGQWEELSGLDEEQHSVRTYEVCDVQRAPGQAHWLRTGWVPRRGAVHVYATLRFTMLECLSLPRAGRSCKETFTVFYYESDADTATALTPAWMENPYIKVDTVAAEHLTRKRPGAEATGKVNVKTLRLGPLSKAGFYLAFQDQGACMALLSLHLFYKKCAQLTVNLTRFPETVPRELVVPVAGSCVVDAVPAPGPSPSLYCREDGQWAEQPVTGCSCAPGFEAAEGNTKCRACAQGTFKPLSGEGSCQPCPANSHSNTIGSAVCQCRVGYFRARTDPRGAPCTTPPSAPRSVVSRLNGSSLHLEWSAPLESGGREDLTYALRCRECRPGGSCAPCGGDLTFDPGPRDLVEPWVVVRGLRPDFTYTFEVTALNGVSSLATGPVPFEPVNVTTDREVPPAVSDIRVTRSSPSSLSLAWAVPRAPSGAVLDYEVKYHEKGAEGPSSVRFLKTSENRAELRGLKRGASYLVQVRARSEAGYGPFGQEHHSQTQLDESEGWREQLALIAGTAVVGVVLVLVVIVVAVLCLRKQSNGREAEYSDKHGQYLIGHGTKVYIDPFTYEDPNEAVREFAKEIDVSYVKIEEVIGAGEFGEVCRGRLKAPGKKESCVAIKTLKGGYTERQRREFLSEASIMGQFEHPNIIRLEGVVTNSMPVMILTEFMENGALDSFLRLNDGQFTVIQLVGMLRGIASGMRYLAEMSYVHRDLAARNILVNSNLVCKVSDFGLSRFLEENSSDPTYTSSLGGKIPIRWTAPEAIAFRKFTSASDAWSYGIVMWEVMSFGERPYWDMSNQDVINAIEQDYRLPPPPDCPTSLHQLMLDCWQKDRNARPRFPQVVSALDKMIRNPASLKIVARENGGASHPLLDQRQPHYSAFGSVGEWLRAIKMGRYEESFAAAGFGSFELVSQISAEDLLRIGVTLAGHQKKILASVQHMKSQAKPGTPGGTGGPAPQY
The conditions noted are these: at 0.1 µM.

Experiment [5] deals with T3, Ephrin type-B receptor 4 (Homo sapiens). The conditions noted are these: at 1 µM.
Experiment [6] has as its target Receptor tyrosine-protein kinase erbB-2 (Homo sapiens) (UniProt P04626). As to conditions: at 0.1 µM.
The target is the same in experiment [7]. The conditions noted are these: at 1 µM.
Experiment [8] has as its target Receptor tyrosine-protein kinase erbB-4 (Homo sapiens) (UniProt Q15303). The conditions noted are these: at 0.1 µM.
For experiment [9] the target is unchanged. As to conditions: at 1 µM.
Experiment [10] has as its target Tyrosine-protein kinase Fer (Homo sapiens) (UniProt P16591). The conditions noted are these: at 0.1 µM.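 Also: reported figures are averaged percent inhibition of FER.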

Chain of Receptor tyrosine-protein kinase erbB-4 (Homo sapiens) (Q15303 whole entry): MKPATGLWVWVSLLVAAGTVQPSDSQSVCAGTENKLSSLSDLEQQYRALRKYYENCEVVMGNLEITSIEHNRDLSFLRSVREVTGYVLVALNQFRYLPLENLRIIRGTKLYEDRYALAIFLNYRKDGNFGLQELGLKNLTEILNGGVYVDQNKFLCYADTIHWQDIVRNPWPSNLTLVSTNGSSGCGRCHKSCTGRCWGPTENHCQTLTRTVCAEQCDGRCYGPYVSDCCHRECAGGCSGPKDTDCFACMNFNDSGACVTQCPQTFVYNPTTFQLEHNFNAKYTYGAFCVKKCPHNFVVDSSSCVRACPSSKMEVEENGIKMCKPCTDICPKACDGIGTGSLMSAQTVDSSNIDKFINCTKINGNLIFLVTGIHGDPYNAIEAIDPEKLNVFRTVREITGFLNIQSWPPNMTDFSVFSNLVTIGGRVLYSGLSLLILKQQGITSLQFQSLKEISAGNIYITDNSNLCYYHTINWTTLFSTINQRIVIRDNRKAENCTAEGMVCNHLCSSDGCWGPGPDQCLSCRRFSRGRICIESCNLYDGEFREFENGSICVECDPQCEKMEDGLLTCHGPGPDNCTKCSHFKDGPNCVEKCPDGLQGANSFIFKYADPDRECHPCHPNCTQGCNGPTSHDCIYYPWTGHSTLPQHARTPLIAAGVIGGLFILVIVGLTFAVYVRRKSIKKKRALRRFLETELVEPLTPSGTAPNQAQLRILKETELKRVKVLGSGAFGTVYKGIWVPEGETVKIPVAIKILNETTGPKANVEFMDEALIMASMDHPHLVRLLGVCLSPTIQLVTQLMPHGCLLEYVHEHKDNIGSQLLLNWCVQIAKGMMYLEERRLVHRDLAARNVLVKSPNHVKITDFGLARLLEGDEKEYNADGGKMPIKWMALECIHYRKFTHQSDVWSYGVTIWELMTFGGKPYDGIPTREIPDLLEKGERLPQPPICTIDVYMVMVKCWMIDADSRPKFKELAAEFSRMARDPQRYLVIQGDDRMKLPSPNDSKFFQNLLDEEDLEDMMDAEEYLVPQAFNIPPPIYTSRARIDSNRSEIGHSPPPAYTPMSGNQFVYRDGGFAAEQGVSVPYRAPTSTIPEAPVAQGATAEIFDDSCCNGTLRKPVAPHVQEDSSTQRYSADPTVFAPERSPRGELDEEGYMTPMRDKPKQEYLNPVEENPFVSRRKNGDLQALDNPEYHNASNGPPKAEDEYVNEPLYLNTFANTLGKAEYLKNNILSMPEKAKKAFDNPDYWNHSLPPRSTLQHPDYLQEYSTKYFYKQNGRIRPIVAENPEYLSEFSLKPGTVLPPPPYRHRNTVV
Chain of Receptor tyrosine-protein kinase erbB-2 (Homo sapiens) (P04626 whole entry): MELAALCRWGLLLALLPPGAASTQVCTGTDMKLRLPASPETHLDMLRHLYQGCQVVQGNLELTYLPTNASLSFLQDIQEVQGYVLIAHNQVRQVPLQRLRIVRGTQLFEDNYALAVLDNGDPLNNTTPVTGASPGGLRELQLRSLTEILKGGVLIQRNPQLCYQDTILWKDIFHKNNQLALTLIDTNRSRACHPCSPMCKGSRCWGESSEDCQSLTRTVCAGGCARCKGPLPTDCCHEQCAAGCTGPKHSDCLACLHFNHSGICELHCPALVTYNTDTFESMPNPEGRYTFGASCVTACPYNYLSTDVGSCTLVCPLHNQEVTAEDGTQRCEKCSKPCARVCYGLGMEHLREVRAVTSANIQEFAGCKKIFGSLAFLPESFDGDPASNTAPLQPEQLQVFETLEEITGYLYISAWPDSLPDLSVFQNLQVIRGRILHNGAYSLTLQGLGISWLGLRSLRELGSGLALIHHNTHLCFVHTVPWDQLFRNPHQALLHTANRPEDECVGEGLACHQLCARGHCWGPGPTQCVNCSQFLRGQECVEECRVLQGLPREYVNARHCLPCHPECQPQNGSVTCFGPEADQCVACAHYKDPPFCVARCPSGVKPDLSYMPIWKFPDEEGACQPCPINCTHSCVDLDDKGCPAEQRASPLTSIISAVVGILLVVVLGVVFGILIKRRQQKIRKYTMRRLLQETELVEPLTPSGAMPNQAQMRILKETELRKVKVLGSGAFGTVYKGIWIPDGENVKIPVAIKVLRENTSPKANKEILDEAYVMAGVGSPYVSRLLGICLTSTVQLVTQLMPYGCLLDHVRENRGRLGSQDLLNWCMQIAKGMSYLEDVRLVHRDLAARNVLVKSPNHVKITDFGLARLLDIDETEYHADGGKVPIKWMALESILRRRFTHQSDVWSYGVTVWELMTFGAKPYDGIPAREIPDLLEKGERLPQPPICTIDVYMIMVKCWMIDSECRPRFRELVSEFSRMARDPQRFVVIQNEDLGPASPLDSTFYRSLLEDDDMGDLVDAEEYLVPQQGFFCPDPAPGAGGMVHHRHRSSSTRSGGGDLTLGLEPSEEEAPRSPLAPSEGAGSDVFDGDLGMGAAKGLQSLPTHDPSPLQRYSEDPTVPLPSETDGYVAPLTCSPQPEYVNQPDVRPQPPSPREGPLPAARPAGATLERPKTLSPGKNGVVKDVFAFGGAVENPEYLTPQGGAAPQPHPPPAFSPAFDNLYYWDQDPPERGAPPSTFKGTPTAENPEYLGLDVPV
Chain of Tyrosine-protein kinase Fer (Homo sapiens) (P16591 whole entry, looked up): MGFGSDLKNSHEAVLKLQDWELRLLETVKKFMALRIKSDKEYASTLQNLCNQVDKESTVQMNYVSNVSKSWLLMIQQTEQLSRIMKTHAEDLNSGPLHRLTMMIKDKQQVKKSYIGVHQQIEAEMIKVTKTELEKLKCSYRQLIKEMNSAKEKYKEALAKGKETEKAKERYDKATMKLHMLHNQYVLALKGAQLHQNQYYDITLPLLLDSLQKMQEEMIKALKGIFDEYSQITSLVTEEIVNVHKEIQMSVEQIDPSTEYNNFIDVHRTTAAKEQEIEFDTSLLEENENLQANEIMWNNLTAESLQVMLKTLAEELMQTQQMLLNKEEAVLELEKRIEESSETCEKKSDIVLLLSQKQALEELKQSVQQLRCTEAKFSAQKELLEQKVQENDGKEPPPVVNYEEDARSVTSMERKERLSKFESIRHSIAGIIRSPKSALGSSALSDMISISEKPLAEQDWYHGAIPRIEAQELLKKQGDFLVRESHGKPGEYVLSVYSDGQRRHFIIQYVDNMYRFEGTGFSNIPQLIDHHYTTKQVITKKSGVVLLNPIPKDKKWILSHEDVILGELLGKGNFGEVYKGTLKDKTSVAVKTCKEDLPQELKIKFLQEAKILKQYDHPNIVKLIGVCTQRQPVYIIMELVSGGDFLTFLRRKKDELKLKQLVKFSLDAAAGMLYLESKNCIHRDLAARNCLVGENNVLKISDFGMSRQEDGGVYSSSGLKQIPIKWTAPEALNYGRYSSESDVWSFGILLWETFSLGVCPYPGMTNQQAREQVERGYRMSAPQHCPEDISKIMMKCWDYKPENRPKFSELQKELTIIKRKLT

The term inhibition denotes the drop in the measured response relative to a control, in per cent. For `COc1cc2ncn(-c3cc(O[C@H](C)c4ccccc4Cl)c(C(N)=O)s3)c2cc1OC`, the inhibition in experiment [1] was determined as 21.9%; in experiment [2], 3.78%; in experiment [3] it was 5.92%; in [4], 4.27%; in experiment [5] it was 7.03%; in experiment [6], 2.23%. In addition, the inhibition amounted to 7.82% in experiment [7], 7.95% in experiment [8], 14% in [9] and 4.62% in experiment [10].
Take `O=C1Nc2ccc(C(=O)c3ccco3)cc2C1=Cc1cc(Cl)c(O)c(Cl)c1`: the inhibition turned out to be 15% in [1]; 4.56% in [2]; 5.53% in [3]; 3.11% in experiment [4]; 2.52% in experiment [5]; 0.77% in experiment [6]. For the same molecule, the inhibition came to 4.54% in [7], 12.2% in [8], 15.8% in experiment [9] and 2.31% in [10].
Consider `COC(=O)Nc1nc2cc(Oc3cccc(NC(=O)Nc4cc(C(F)(F)F)ccc4F)c3)ccc2[nH]1`, for which the inhibition in experiment [1] was 8.15%; in [2] it was 2.88%; in [3], 0.33%; in experiment [4], 0.65%; in [5], 2.71%; in experiment [6], -1.15%. Besides, the inhibition in [7] was -2.43%; in [8] it was 3.99%; in [9], 6.3%; in experiment [10], 0.75%.
Regarding `CCN1CCC(CC(=O)Nc2n[nH]c3nc(-c4cccs4)c(Br)cc23)CC1`, the inhibition is 1.96% in experiment [1]; -2.11% in experiment [2]; -3.61% in [3]; -1.44% in experiment [4]; -2.19% in experiment [5]; -4.26% in [6]. The inhibition was -1.56% in [7], -5.1% in [8], -7.08% in experiment [9] and 0.22% in [10].
Regarding `O=C1NC(=O)C(c2cccc(Cl)c2)=C1Nc1ccc(O)c(Cl)c1`, the inhibition in experiment [1] is -8.35%; in experiment [2] it was 2.73%; in [3] it was -5.14%; in experiment [4], 1.15%; in [5], -0.03%; in experiment [6], 0.29%. The inhibition in [7] was -5.89%; in experiment [8], 5.49%; in [9], 6.06%; in experiment [10] it was 3.79%.
Turning to `NS(=O)(=O)c1ccc(N/N=C2\C(=O)Nc3ccc(C(=O)NCCc4c[nH]cn4)cc32)cc1`, the inhibition amounted to 16.2% in experiment [1]; 3.04% in experiment [2]; 0.13% in experiment [3]; 4.11% in experiment [4]; 6.29% in [5]; 1.36% in [6]. Also, the results for the inhibition in [7], in [8] and in [9] were 1.09%, 6.82% and 7.51%, respectively.
In the case of `Nc1ncnc2occ(-c3ccc(NC(=O)Nc4cccc(C(F)(F)F)c4)cc3)c12`, the inhibition in [1] was 78.2%; in experiment [2] it was 19.6%; in experiment [3], 68.2%; in experiment [4] it was 31.2%; in [5] it was 84.4%; in experiment [6] it was -0.01%. Besides, the inhibition was 3.75% in experiment [7], 8.79% in [8], 15.2% in experiment [9] and 2.94% in experiment [10].
Take `O=C1NC(=O)C(N2CCc3ccccc32)=C1c1ccc(Cl)cc1`: the inhibition was 12.6% in [1]; 7.43% in experiment [2]; 6.04% in experiment [3]; 3.92% in experiment [4]; 1.54% in [5]; 0.97% in experiment [6]. Further, the inhibition in experiment [7] is -4.09%; in experiment [8] it was 8.85%; in [9], 24%; in [10] it was 2.88%.
As for `COc1ccccc1Nc1ncc(-c2ccccc2)o1`, the inhibition in experiment [1] is 10.8%; in [2] it was 2.82%; in experiment [3] it was 3.43%; in experiment [4] it was 1.6%; in [5] it was 5.33%; in [6], 0.38%. Moreover, the inhibition in experiment [7] was found to be 6.93%; in [8], 8.18%; in [9], 15.7%; in experiment [10], 4.02%.
